From PubChem BioAssay AID463173 (ICCB-Longwood Screening Facility, Harvard Medical School, 2010)
In all, about 52,000 compounds went through this assay and about 4,300 (8.3%) were called active. This is one part of a sample in which actives are shown more often than they occur. Rule as the data show it: active = survival mostly below about 52% (no sharp cut-off); inactive = mostly above about 56%.

These molecules were tested on DeltatarO mutant (assay: S. aureus survival, RN4220 and DeltatarO strains – OD600, teichoic acid synthesis inhibitors, primary screen (AID 463173)). Conditions: S. aureus RN4220 wild type/DeltatarO growth, OD600, 18 h, hits give low values, screened at 18.75 µg/mL (by protocol).

Structure (SMILES) | survival
CCc1ccc(NC(=O)CSc2cn(CC(=O)N3CCOCC3)c3ccccc23)cc1 | 86% (inactive)
O=C(CCCn1c(=O)c2ccccc2n(CC(=O)Nc2cccc(Cl)c2)c1=O)NCc1ccc2c(c1)OCO2 | 76% (inactive)
Cc1ccc(NC(=O)c2nc(S(C)(=O)=O)ncc2N(Cc2ccco2)Cc2cccs2)cc1C | 40% (active)
O=C(NCCCCc1ccccc1)c1nn(-c2ccccc2)nc1CO | 58% (inactive)
COc1ccc(N2CCN(S(=O)(=O)CCNC(=O)c3ccc(OC(C)C)cc3)CC2)cc1 | 78% (inactive)
CCSC(=C(C#N)C#N)c1cc2c([nH]1)CCCC2 | 45% (active)
CCOc1ccc(NC(=O)CCc2c(C)nc3c4c(C)cc(C)nc4nn3c2C)cc1 | 125% (inactive)
O=C(CSc1nc(-c2cccs2)nc2cc(=O)[nH]n12)Nc1cccc(C(F)(F)F)c1 | 94% (inactive)
CCc1ccc(NC(=O)CSC2=Nc3ccccc3C3=NC(CC(=O)NCc4ccc5c(c4)OCO5)C(=O)N23)cc1 (stereo not drawn) | 107% (inactive)
CCS(=O)(=O)CCSc1nc(-c2ccc(Br)cc2)cc(-c2ccccc2)c1C#N | 85% (inactive)
CCOc1ccc(NC(=O)CSc2nc3c(oc4ccccc43)c(=O)n2CCOC)cc1 | 74% (inactive)
NC(=O)CN(C1CCCCC1)S(=O)(=O)c1ccc(Br)cc1 | 96% (inactive)
Cn1c(=O)[nH]c(=O)c2c1nc(CN1CCN(c3ccccc3F)CC1)n2Cc1ccc(F)cc1 | 122% (inactive)
CCn1ccc2cc(S(=O)(=O)N3CCC(C(=O)NCc4ccc(OC)cc4)CC3)ccc21 | 20% (active)
CC(=O)c1ccc(NC(=O)C2CCCN(S(=O)(=O)c3cn(C)cn3)C2)cc1 (stereo not drawn) | 94% (inactive)
COc1ccc2c(c1)c1c(c(=O)n(-c3ccc(OC)c(OC)c3)c(=O)n1Cc1ccc(C)cc1)n2C | 73% (inactive)
CCOC(=O)c1cnc2c(ccc3ccccc32)c1Nc1ccccc1OC | 28% (active)
CCOCCCNC(=O)C(=O)Nc1c2c(nn1-c1ccc(OC)cc1)CSC2 | 83% (inactive)
Cc1cc(OCCn2c(C3CC(=O)N(Cc4ccc(F)cc4)C3)nc3ccccc32)ccc1Cl (stereo not drawn) | 1% (active)
COc1ccc(-c2cc(C(=O)NC(C)c3ccccc3)c3cc(C(C)C)ccc3n2)cc1 (stereo not drawn) | 101% (inactive)
Cc1ccc(Cn2c(CNC(=O)c3cccc(C)c3)nc3ccccc32)cc1 | 96% (inactive)
COc1ccc(CCNC(=O)CSc2nc3ccccc3nc2Cc2ccc(Cl)cc2)cc1OC | 37% (active)

Structure (SMILES) | survival
COc1ccc(NC(=O)CC2C(=O)N(c3ccc(OC)cc3)C(=O)N2Cc2ccc(OC)c(OC)c2)cc1 (stereo not drawn) | 131% (inactive)
CCN(CC)C(=O)CSc1nc2c(c(=O)n(C)c(=O)n2C)n1Cc1ccccc1 | 76% (inactive)
O=C(c1cn(CCOc2ccccc2F)c2ccccc12)C1CCCCC1 | -2% (active)
COc1ccccc1CNS(=O)(=O)c1ccc2c(c1)CC(C)N2C(C)=O (stereo not drawn) | 71% (inactive)
CC(=O)c1ccc(NC(=O)Cn2ncc3c(C)n(Cc4ccc(F)cc4)c(C)c3c2=O)cc1 | 60% (active)
CCN(CCCNC(=O)c1cc2cc3ccc(OC)cc3nc2s1)c1ccccc1 | 97% (inactive)
COC(=O)c1ccn(-c2nc(-c3ccc(Cl)cc3)cc(C(F)(F)F)n2)n1 | 13% (active)
Cc1cc(Cl)ccc1NC(=O)CS(=O)(=O)c1cccc2nsnc12 | 125% (inactive)
Cc1nc2sccn2c(=O)c1S(=O)(=O)Nc1ccc(N2CCN(C)CC2)cc1 | 106% (inactive)
CCOc1ccc(CCNC(c2nnc(-c3ccccc3)o2)c2ccccc2Cl)cc1OCC (stereo not drawn) | 1% (active)
O=C(COc1ccccc1Cl)Nc1nnc(S(=O)(=O)N2CCCCCC2)s1 | 70% (inactive)
CCOc1ccc(C2C=C(c3cccc(OC)c3)Nc3nnnn32)cc1 (stereo not drawn) | 45% (active)
CC(C)(C)C(=O)CSc1nc2ccsc2c(=O)n1Cc1ccccc1Cl | 77% (inactive)
COc1ccccc1NC(=O)CSc1nc(-c2cccc(Cl)c2)nc2c1Cc1c(CO)cnc(C)c1O2 | 87% (inactive)
O=C(CSc1ncc(CO)n1Cc1ccc(F)cc1)NCc1ccco1 | 126% (inactive)
COc1ccc(Cl)cc1NC(=O)Cn1c(=O)n(Cc2nc(C)no2)c(=O)c2ccccc21 | 83% (inactive)
Cn1c(=O)n(CCCc2ccccc2)c(=O)c2c1nc1n2CCN1c1ccccc1 | 75% (inactive)
CCOC(=O)CSc1nnc(CNc2ccc(C)cc2C)n1-c1ccccc1 | 58% (inactive)
CC1CCCCC1NC(=O)CSc1nncn1N (stereo not drawn) | 84% (inactive)
Cc1ccc(Cn2c(C(=O)O)c(CNCc3ccc(OC(C)C)cc3)c3ccc(C)cc32)cc1 | 11% (active)
Cc1ccc(NC(=O)CSc2ncc(-c3ccccc3)[nH]2)cc1 | 51% (inactive)
CNC(=O)C1c2ccccc2Oc2ccccc21 | 91% (inactive)

Structure (SMILES) | survival
O=c1oc2ccc3ccccc3c2cc1-c1nnc(Nc2ccccc2)s1 | 84% (inactive)
CC(CCc1ccccc1)NC(=O)CSc1n[nH]c(-c2ccccc2Cl)n1 (stereo not drawn) | 54% (inactive)
CCOC(=O)N1CC=C2C(C#N)=C(N)C(C#N)(C#N)C(c3ccc(CC)cc3)C2C1 (stereo not drawn) | 88% (inactive)
Cc1ccc(NC(=O)N2CCc3cc(S(=O)(=O)N4CCC(C)CC4)ccc32)cc1F | 105% (inactive)
CCOc1cc(C(=O)Nc2ccc(-c3nc4cc(Cl)ccc4o3)cc2)cc(OCC)c1OCC | 67% (inactive)
Cc1nc2ccn(Cc3cccnc3)c(=O)c2cc1C(=O)N1CCN(c2ccccc2)CC1 | 105% (inactive)
COC(=O)c1ccc(NC(=O)CC2C(=O)N(c3cccc(OC)c3)C(=O)N2C(C)C)cc1 (stereo not drawn) | 88% (inactive)
CC(=O)NC1=NN(C(C)=O)C2(S1)C(=O)Nc1ccccc12 (stereo not drawn) | 90% (inactive)
Cc1oc2ncn(CC(C)C)c(=O)c2c1C(=O)Nc1ccc(Cl)cn1 | 86% (inactive)
CCOc1ccc(NC(=O)CSc2nnc(-c3ccc(C)cc3)c(-c3ccc(C)cc3)n2)cc1 | 115% (inactive)
COc1ccc(OC)c(S(=O)(=O)NCC(c2ccco2)S(=O)(=O)c2ccccc2)c1 (stereo not drawn) | 94% (inactive)
Cc1nn(-c2ccccc2)c2c1N(CC(=O)N1CCN(c3ccc(F)cc3)CC1)C(=O)CS2 | 81% (inactive)
COc1ccc(N2C(=O)CS(=O)(=O)C23C(=O)N(Cc2c(F)cccc2Cl)c2ccccc23)cc1 (stereo not drawn) | 86% (inactive)
O=S(=O)(NCc1nc2cccnc2n1Cc1ccccc1Cl)c1ccc(F)c(Cl)c1 | 87% (inactive)
O=C1CCC(=O)N1c1ccccc1 | 98% (inactive)
O=C(Nc1ccc(C(F)(F)F)cc1)C1(c2cccs2)CCOCC1 | 87% (inactive)
CC(C)(C)NC(=O)c1oc2ccccc2c1NC(=O)c1ccc(F)cc1 | 71% (inactive)
COc1cc(C(=O)NCC(c2ccco2)S(=O)(=O)c2cccs2)cc(OC)c1OC (stereo not drawn) | 91% (inactive)
CCN(CC)CCNC(=O)c1ccc(CSc2nc3ccncc3n2Cc2cccc(F)c2)cc1 | 92% (inactive)
C=CCn1cc(/C=C(/C#N)C(=O)OCC)c2ccccc21 | 83% (inactive)
CC(C(=O)NCc1ccco1)N1CCN(C)CC1 (stereo not drawn) | 95% (inactive)
Cc1cccc(NC(=O)CS(=O)(=O)c2nc(-c3ccccc3)cn2-c2cccc(Cl)c2)c1C | 63% (inactive)

Structure (SMILES) | survival
COc1ccc(C2C=C(c3ccccc3)Nc3nc(NC(=O)/C=C/c4ccccc4Cl)nn32)cc1 (stereo not drawn) | 96% (inactive)
COc1ccc(-c2noc(-c3ccc(NCC4CCCO4)c([N+](=O)[O-])c3)n2)cc1 (stereo not drawn) | 42% (active)
O=C(Nc1ccc2c(c1)CCC2)C1CCN(c2ccc(S(=O)(=O)N3CCCC3)cc2)CC1 | 103% (inactive)
CC1(c2ccc(Cl)cc2)CC(C)(C)N(C(=O)c2cccc(F)c2)c2ccccc21 (stereo not drawn) | 11% (active)
O=C(Cn1c(=O)n2nc(-c3cccc(F)c3)nc2c2ccccc21)N1CCN(c2ccccc2F)CC1 | 116% (inactive)
COC(=O)c1ccccc1NC(=O)c1oc2ccc3c(c2c1C)C(=O)CC(C)(C)O3 | 80% (inactive)
Cc1ccc(NC(=O)c2cc3c(-c4ccccc4)nn(-c4ccccc4)c3s2)cc1 | 50% (inactive)
CCOC(=O)c1c(N)sc2c(OC)c(Br)ccc12 | 1% (active)
CCOc1ccccc1C(=O)NCC(c1ccc(N(C)C)cc1)N1CCc2ccccc21 (stereo not drawn) | 102% (inactive)
COC(=O)CCNC(=O)NC(CCC(C)C)c1c(-n2cccc2)sc2c1CCN(C)C2 (stereo not drawn) | 75% (inactive)
CCN(CC)S(=O)(=O)c1ccc(C(=O)NCCSc2c(-c3ccc(F)cc3)[nH]c3ccccc23)cc1 | 69% (inactive)
CCc1ccccc1NC(=O)CSc1nnc(COc2ccccc2Cl)o1 | 66% (inactive)
COc1ccc(C(=O)NCC(c2ccco2)S(=O)(=O)c2ccc(F)cc2)cc1 (stereo not drawn) | 68% (inactive)
O=C(Cn1ncc2c(Cl)cccc21)NCc1cccc(Cl)c1 | 110% (inactive)
O=C(CSc1nnc(-c2ccc3c(c2)OCO3)o1)Oc1ccccc1 | 87% (inactive)
Cc1ccc(NC(=O)Cn2cc(C(=O)C3CC3)c3ccccc32)c(C)c1 | 90% (inactive)
Oc1ccccc1-c1nc(/C=C/c2ccccc2Cl)no1 | 67% (inactive)
Cc1cc(C)cc(NC(=O)c2cc(CN3CCCC3)on2)c1 | 88% (inactive)
CC(C)c1ncc(C(O)c2cccc3ccccc23)n1C (stereo not drawn) | 56% (active)
CC(C)c1ccccc1NC(=O)CN1C(=O)c2cccc3cccc1c23 | 40% (active)
Cc1nc2sccn2c1-c1csc(Nc2cccc(Cl)c2C)n1 | 15% (active)
CC(C)Nc1nc(Cl)nc(NCCO)n1 | 110% (inactive)
